EBNA-1 inhibitor: blocks EBNA-1 binding to DNA; EBNA-1 DNA binding, fluorescence polarization; inhibition, % at 14.8 µM; actives 0.34% (n = 300,000); AID 1950; in the data active = inhibition above about 28%
ZTA DNA inh: ZTA (EBV) inhibition in EBNA-1 counter-screen; ZTA-DNA binding, fluorescence polarization; actives 0.15% (n = 320,000); inhibition, % at 11 µM; P03206; in the data active = inhibition above about 33%
pPAFAH FP inh: pPAFAH (human) enzyme inhibition; AID 463082; Q13093; actives 1.5% (n = 330,000); inhibition, % at 3.39 µM; recombinant pPAFAH, FP-rhodamine probe fluorescence polarization;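 active = inhibition above the mean inhibition across the screen plus 3 SD, cut at about 25% in these data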;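 also: inhibitors block binding of the rhodamine activity-based probe so polarization drops; 0% = enzyme with DMSO and 100% = wells lacking pPAFAH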
PAFAH1B3 inh: blocks human PAF acetylhydrolase 1B catalytic subunit 3. Q15102. recombinant PAFAH1B3, FP-rhodamine probe, fluorescence polarization. inhibition, % at 3.39 µM. actives 0.28% (n = 340,000). AID 492972;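 active = inhibition above the screen-wide average of all tested compounds plus 3 SD, cut at about 25% in these data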;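 also: 0% = enzyme with DMSO only and 100% = wells lacking PAFAH1B3 protein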
Target sequence (Q15102 whole entry, looked up): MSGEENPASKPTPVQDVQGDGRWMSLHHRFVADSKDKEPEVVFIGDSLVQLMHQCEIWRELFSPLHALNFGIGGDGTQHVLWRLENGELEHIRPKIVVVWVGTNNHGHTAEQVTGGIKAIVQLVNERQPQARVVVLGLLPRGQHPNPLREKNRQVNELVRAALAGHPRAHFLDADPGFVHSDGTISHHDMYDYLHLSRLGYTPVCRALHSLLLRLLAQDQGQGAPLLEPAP
PAFAH2 inh: PAFAH2 (human) inhibition. Q99487. recombinant PAFAH2, FP-rhodamine activity probe, fluorescence polarization. inhibition, % at 3.39 µM. actives 0.99% (n = 340,000). AID 492956;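 active = inhibition above the mean over all tested compounds plus 3 SD, cut at about 30% in these data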;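 also: inhibitors block probe labeling of enzyme so polarization drops; 0% = enzyme with DMSO and 100% = wells lacking PAFAH2 protein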
PAFAH1B2 inh: inhibitors of human PAFAH1B2. AID 492953. actives 1.2% (n = 340,000). inhibition, % at 3.39 µM. recombinant PAFAH1B2, FP-rhodamine activity probe, fluorescence polarization. P68402;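 active = inhibition above the mean of all tested compounds plus 3 SD, cut at about 24% in these data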;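 also: 0% = enzyme with DMSO and 100% = wells lacking PAFAH1B2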
Target sequence (P68402 whole entry, looked up): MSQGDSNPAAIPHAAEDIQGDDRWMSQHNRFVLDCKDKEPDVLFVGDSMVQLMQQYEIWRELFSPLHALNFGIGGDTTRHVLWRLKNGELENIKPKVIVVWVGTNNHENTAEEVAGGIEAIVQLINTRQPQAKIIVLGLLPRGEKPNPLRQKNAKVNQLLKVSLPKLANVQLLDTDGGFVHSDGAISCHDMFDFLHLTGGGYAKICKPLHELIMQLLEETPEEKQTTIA
PAFAH2 FP conf: confirmation of human PAFAH2 inhibitors | shares compounds with PAFAH2 inh | recombinant PAFAH2, FP-rhodamine activity probe, fluorescence polarization | inhibition, % at 3.39 µM | actives 65% (n = 2,300);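 active = mean inhibition over three repeats above a set limit taken from the earlier primary screen, cut at about 30% in these data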;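 also: inhibitor blocks binding of rhodamine activity probe so polarization falls; 0% = enzyme with DMSO and 100% = wells lacking PAFAH2 protein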
Active calls of the source: *; . = not tested or not shown. Hits are enriched below; roughly 2.9% of the tested compounds scored in any of these assays.

SMILES	EBNA-1 inhibitor	ZTA DNA inh	pPAFAH FP inh	PAFAH1B3 inh	PAFAH2 inh	PAFAH1B2 inh	PAFAH2 FP conf
CC1CCCCN1S(=O)(=O)c1ccc(C(=O)Nc2ccccc2-c2nc3ccccc3[nH]2)cc1 (centres undefined)	-4	-2	-15	-36	37*	4	4
Cn1c(N)c(C(=O)CSc2nnc(C3CC3)n2N)c(=O)n(C)c1=O	.	1	-1	9	4	8	.
N/C(Cc1ccc(Cl)cc1Cl)=N\OC(=O)c1ccccc1	6	18	2	5	78*	5	78*
COc1cccc(/C=C/C(=O)OCC(=O)Nc2cccc(S(=O)(=O)N3CCOCC3)c2)c1OC	6	3	3	-2	59*	1	58*
Cc1cc(C)cc(NS(=O)(=O)c2csc(C(N)=O)c2)c1	-18	-3	-3	2	-3	1	.
O=C(Nc1sc2c(c1C(=O)O)CCCC2)c1ccc(F)cc1	.	.	.	1	12	8	.
CC(CCc1ccccc1)NC(=O)COC(=O)c1cccs1 (centres undefined)	-3	-5	10	3	60*	5	44*
COC(=O)c1ccc(N2CCOCC2)c(NC(=O)Nc2cccc(OC)c2)c1	3	3	-2	8	7	2	.
COc1cc([N+](=O)[O-])ccc1-c1ccc(/C=C2\C(=O)ON=C2c2ccccc2)o1	.	.	.	6	30*	8	18
CC1CC1C(=O)OCC(=O)NCc1ccc(Cl)cc1 (centres undefined)	-13	-14	7	1	46*	6	23
Cc1ccc(N/N=C/c2c(O)cc(C)oc2=O)cc1	0	-15	2	3	5	6	.
O=C(OCC(=O)N1CCc2ccccc21)C1=COCCO1	7	4	8	7	30*	4	19
COc1ccc(/C=C/C(=O)OCC(=O)N2CCCCCC2)c(OC)c1	.	-4	-1	-11	44*	1	36*
Cn1cc(Br)c(C(=O)Nc2nccs2)n1	4	8	-4	-3	-1	-2	.
CCN(CC)C(=O)Cn1cc(S(=O)(=O)CC(=O)NC2CCCCC2)c2ccccc21	-16	-2	-3	1	1	-1	.
Cn1c2c(c(=O)[nH]c1=O)C(c1cccc(O)c1)C1=C(N2)c2ccccc2C1=O (centres undefined)	.	.	.	0	12	1	.
Cc1ccc(NC(=O)C(=O)NCCc2c[nH]c3ccccc23)cc1C	5	-8	0	3	-1	2	.
CCCOC(=O)c1ccc(Oc2c(-c3ccc(OC)cc3O)n[nH]c2C)cc1	4	13	17	5	-7	2	.
Cc1ccccc1NC(=S)N/N=C/c1ccc(O)cc1O	-24	-3	5	6	33*	11	15
CCN(C(=O)COC(=O)/C=C/c1ccc(F)cc1)C1CCCCC1	.	.	7	4	-3	3	.
COc1ccc(C(=O)OCC(=O)NC(Cc2ccccc2)C(C)=O)cc1S(=O)(=O)N1CCCC1 (centres undefined)	.	.	.	3	35*	1	32*
Cc1ccc(/C(N)=N/OC(=O)CCc2ccccc2)cc1	-2	7	4	2	3	9	.
O=C(COC(=O)c1ccccc1OC(F)F)Nc1ccc(N2CCCCC2)cc1	.	-9	22	10	42*	3	37*
COc1ccc(CCC(=O)NCCS(=O)(=O)N2CCN(c3ccc(OC)cc3)CC2)cc1	8	2	1	9	-2	4	.
NC(=O)Nc1ccc(C(=O)OCC(=O)Nc2ccc(Cl)cn2)cc1	-2	-1	9	5	82*	5	72*
SMILES	EBNA-1 inhibitor	ZTA DNA inh	pPAFAH FP inh	PAFAH1B3 inh	PAFAH2 inh	PAFAH1B2 inh	PAFAH2 FP conf
O=C(COC(=O)C1CC2C=CC1C2)NCc1ccc(F)cc1 (centres undefined)	6	1	10	2	22	3	.
O=C(CN(Cc1cccs1)C(=O)CNS(=O)(=O)c1ccc(Cl)cc1)NCc1ccco1	-2	0	5	1	30*	16	28
O=C(COC(=O)/C=C/c1ccc(OC(F)F)cc1)Nc1cccc(S(=O)(=O)N2CCCC2)c1	7	-2	3	-13	34*	-5	37*
CC(=O)c1c(C)[nH]c(C(=O)OCC(=O)Nc2cccc(S(=O)(=O)N(C)C)c2)c1C	-15	1	-5	9	31*	11	31*
O=S(=O)(c1ccc2c(c1)CCCN2)N1CCCC2CCCCC21 (centres undefined)	5	11	5	24	31*	24	2
c1ccc(Nc2c(-c3ccco3)nc3ccccn23)cc1	2	-5	1	-1	-4	2	.
Cc1cc2c(cc(C(=O)N3CCC(C(=O)NC4CCCC4)CC3)n2Cc2c(F)cccc2Cl)o1	2	-2	-1	-2	64*	4	49*
CN(C)S(=O)(=O)c1ccc(N2CCCC2)c(C(=O)NCC2COc3ccccc3O2)c1 (centres undefined)	0	2	15	2	1	-3	.
CCOc1ccc2nc(SCC(=O)N3CCCCCC3)c(C#N)cc2c1	3	2	2	0	-14	-1	.
CC/C(=N/OC(=O)c1cccc(C)c1)C(=O)c1cccs1	15	15	5	2	37*	2	27
Cc1ccc(N2C(=O)CC(Nc3ccc(Cl)c(S(=O)(=O)N(C)C)c3)C2=O)c(C)c1 (centres undefined)	-1	-3	5	1	6	0	.
O=C(COC(=O)C1CC1)Nc1ncc(Cl)cc1Cl	1	8	16	12	30*	5	18
O=C(NCCc1ccccc1)C(=O)NCC1OCCCN1S(=O)(=O)c1cc(F)ccc1F (centres undefined)	-8	-2	-4	6	2	9	.
Cn1cnnc1Sc1ccc(/C=C/C(=O)c2ccc(O)cc2)cc1[N+](=O)[O-]	1	23	4	-4	13	-2	.
CCOc1ccc(-c2nc3ccccc3c(=O)o2)cc1	9	-28	-1	3	54*	-4	60*
Oc1c(Br)cc(Br)cc1/C=N/Nc1ccc(Cl)nn1	-4	-24	4	7	29	9	.
O=[N+]([O-])c1ccc(SCc2ccncc2)nc1	2	-4	9	19	6	5	.
COc1cccc(/C=C/C(=O)OCC(=O)NC2CC2)c1	.	-15	2	9	41*	1	38*
CNc1ccc(Br)cc(C(=O)/C=C/c2cccc(Cl)c2Cl)c1=O	.	.	.	15	44*	10	15
O=C(COC(=O)c1ccc(O)cc1)Nc1ccccc1[N+](=O)[O-]	6	-2	0	6	69*	0	67*
